In PubChem BioAssay (NCATS):
Results filed as inconclusive are left out. Calls of active or inactive are those of the source. Calls follow the shape of the dose curve; as a rule, active = well fitted inhibition curve with a large enough effect; inconclusive = small, poorly fitted or top-dose-only effect; inactive = flat fitted curve, though single readings scatter.

Tested on: CRL-7250
Assay: qHTS assay to identify novel small-molecules to repurpose for Merkel cell carcinoma treatment (AID 1296009); also: nearly all actives have a fitted effect of over 60% in size
Details: MCC and control cell lines, CellTiter-Glo viability, 72 h; series mostly up to 92 µM; activity change, negative = cytotoxicity: at the top concentration
Method in brief: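 Viability readout: ATP luminescence (CellTiter-Glo) after 72 hr drug exposure at 37 degree celsius. Dose-response format was 8 points for NPC and 11 points for MIPE; data normalized to in-plate controls.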

| SMILES | outcome |
| --- | --- |
| C[C@H](Oc1ccc(S(C)(=O)=O)cc1C(=O)N1CCN(c2ncc(C(F)(F)F)cc2F)CC1)C(F)(F)F | inactive |
| CC1OC(OC2C(CO)OC(OCC3OC(OC(=O)C45CCC(C)(C)CC4C4=CCC6C7(C)CCC(OC8OC(C(=O)O)C(O)C(OC9OC(CO)C(O)C(O)C9O)C8O)C(C)(C)C7CCC6(C)C4(C)CC5)C(O)C(O)C3O)C(O)C2O)C(O)C(O)C1O (stereo unspecified) | inactive [at 9.27 µM] |
| COCC(=O)N1CCc2cc(-c3csc(NC(=O)c4cc(OC)cc(OC)c4)n3)ccc21 | inactive |
| Cn1c2ccc(F)cc2c2c(C(=O)N3CCCC3)cn(-c3ccccc3)c(=O)c21 | inactive |
| Cc1[nH]cnc1C1CCN(c2nc3cccc4c3n2CCC4=O)CC1 | inactive |
| CN(C)CCn1cc(S(=O)(=O)c2cccc(F)c2)c2cccnc21 | inactive |
